# Source: the supplement of paper PMC6555819
# Legend:
# Test in all cases: PBM binding z-score (relative to random genomic background probes); higher = stronger binding; sequences stand for … in GC…GCGATTGACAGCGTAGAATGAAGG
# [1] = test system: PPARg:RXRa DBDmut IVT, anti-RXR (DBD mutation: RXRa K156A/R161A, NR concentration 270 nM, RXRa partner concentration 90 nM)
# How it was run: (§1)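 Random background probes are the reference for binding z-scores. These scores derive from regression-normalized fluorescence on custom Agilent 4×180K protein-binding microarrays incubated 1 h with ligand-free nuclear receptor dimers. Binding was detected with antibodies against each partner (one per run).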
# [2] = test system: PPARg:RXRa IVT, anti-PPARg (NR concentration 270 nM, RXRa partner concentration 90 nM)
# How it was run: as §1
# [3] = test system: PPARg DBDmut:RXRa IVT, anti-PPARg (DBD mutation: PPARg1 K132A/R137A, NR concentration 270 nM, RXRa partner concentration 90 nM)
# How it was run: as §1
# [4] = test system: PPARg DBDmut IVT, anti-PPARg (DBD mutation: PPARg1 K132A/R137A, NR concentration 270 nM)
# How it was run: as §1
# [5] = test system: PPARg homodimer (NR concentration 180 nM)
# How it was run: as §1
# [6] = test system: PXR:RXRa (NR concentration 270 nM, RXRa partner concentration 90 nM)
# How it was run: as §1
# [7] = test system: PXR homodimer (NR concentration 270 nM)
# How it was run: as §1
# [8] = test system: RARa:RXR (NR concentration 270 nM, RXRa partner concentration 90 nM)
# How it was run: as §1
# [9] = test system: RARa homodimer (NR concentration 270 nM)
# How it was run: as §1
# [10] = test system: RARb:RXRa (NR concentration 270 nM, RXRa partner concentration 90 nM)
# How it was run: as §1
# [11] = test system: RARb homodimer (NR concentration 270 nM)
# How it was run: as §1
# [12] = test system: RARg:RXRa (NR concentration 270 nM, RXRa partner concentration 90 nM)
# How it was run: as §1
# [13] = test system: RARg homodimer (NR concentration 270 nM)
# How it was run: as §1
# [14] = test system: RXRa DBDmut IVT, anti-RXR (DBD mutation: RXRa K156A/R161A, NR concentration 90 nM)
# How it was run: as §1
# [15] = test system: RXRa homodimer (NR concentration 180 nM)
# How it was run: as §1
# [16] = test system: THRa:RXRa (NR concentration 90 nM, RXRa partner concentration 90 nM)
# How it was run: as §1
# [17] = test system: THRa homodimer (NR concentration 90 nM)
# How it was run: as §1
# [18] = test system: VDR homodimer (NR concentration 270 nM)
# How it was run: as §1
Sequence,PBM binding z-score [1],PBM binding z-score [2],PBM binding z-score [3],PBM binding z-score [4],PBM binding z-score [5],PBM binding z-score [6],PBM binding z-score [7],PBM binding z-score [8],PBM binding z-score [9],PBM binding z-score [10],PBM binding z-score [11],PBM binding z-score [12],PBM binding z-score [13],PBM binding z-score [14],PBM binding z-score [15],PBM binding z-score [16],PBM binding z-score [17],PBM binding z-score [18]
TGTCGAAGTTCAAAGGTAACGTAAGTATCCACAC,-0.721,2.09,0.265,0.298,1.53,4.12,1.65,4.17,0.485,3.61,2.43,4.25,3.04,3.6,5.18,2.81,-0.0887,2.72
CCTATTAGTTGTCCATAAGGGCAACCGAAGCTCG,0.332,0.804,0.706,1.02,1.69,0.563,0.996,1.1,2.11,1.44,1.81,1.01,0.8,0.67,0.161,1.8,1.64,1.07
TCTCGGAGGACACGAAGGTCAGAGCGTTCCAGAG,1.02,1.49,-0.71,-1.07,1,1.87,0.555,1.84,-0.476,3.4,3.79,3.32,3.84,0.548,1.94,2.99,0.835,1.2
CGTCCAAGGTCATAGGAGGTCAGGGAAGACAGAT,3.02,4.92,1.73,1.82,5.03,6.9,3.35,6.79,2.46,5.31,5.2,6.79,7.15,3.89,6.99,5.41,3.54,4.28
TCTTGTAGATCATAGGTTAAGAAAGCCGAAGCCT,1.8,1.96,0.499,1.11,0.856,0.84,-0.184,1.37,0.366,0.882,0.203,0.785,0.187,0.657,1.34,0.458,-0.386,-0.05
TCGAGTAGGTTACCAATGGGGAATTCAGCTTTCT,3.57,2.58,-0.097,-0.739,-0.227,-0.148,-1.08,0.0848,-1.2,0.621,-0.273,0.258,-0.0594,0.599,0.509,-0.0396,-1.08,-0.782
CCAGACAGGTGAGGAGGTAACTCAGCCTCGATTA,0.968,0.86,-0.637,-0.654,0.632,0.016,0.482,0.341,0.613,0.524,0.852,0.397,0.304,-0.0213,0.216,0.684,0.59,0.177
ACAGACAGGTGAGTGAGGGTAACTCAGCTGGACG,0.621,0.841,-0.523,-0.675,0.225,-0.025,0.261,0.222,-0.162,0.987,0.68,0.525,0.533,-0.362,0.572,1.63,0.184,0.0737
